Unmarked numbers belong to inactive results. Records with an inconclusive call do not appear. Entries that show only a call come without a potency. Activity calls are given as the source filed them. Unless noted, calls come from the whole dose curve; as a rule, active = well fitted curve in the direction sought with a large enough effect in the repeat runs; inconclusive = weak or mixed curves; inactive = no such curve, though single readings can be large; an effect the other way counts as inactive or inconclusive.
What was measured:
[1] = qHTS assay for small molecule agonists of the p53 signaling pathway (AID 651631; calls by dose curve; note: nearly all actives have a fitted effect of over 15% in size; note: potency is the fitted concentration of half-maximal effect)
In short: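 We treat p53RE-bla HCT-116 cells with compounds for 16 h at 37 °C, add LiveBLAzer B/G FRET substrate for 2 h at room temperature, and measure fluorescence intensity.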

[2] = qHTS assay for small molecule agonists of the p53 signaling pathway - cell viability (AID 651633; calls by dose curve;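 note: p53RE-bla HCT reporter cells with a stable beta-lactamase p53 reporter; series mostly up to about 83 µM; nearly all actives have a fitted effect of over 30% in size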)
In short: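 Viability counter-read: CellTiter-Glo luminescence (30 min, room temperature) in the same p53RE-bla plates. These plates had been exposed to compounds for 16 h at 37 C.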

[3] = qHTS assay for small molecules that induce genotoxicity in human embryonic kidney cells expressing luciferase-tagged ATAD5 - cell viability (AID 651634; calls by dose curve; note: nearly all actives have a fitted effect of over 25% in size)
In short: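 Fluorescence from CellTiter-Fluor, reporting protease activity within live cells, served as the viability read-out. HEK293T cells carrying luciferase-tagged ATAD5 had been treated with compound for 15.5 hr at 37C.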

[4] = qHTS assay for small molecule disruptors of the mitochondrial membrane potential - cell viability (AID 720634; calls by dose curve;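 note: human HepG2 liver cancer cells; series mostly up to about 83 µM; nearly all actives have a fitted effect of over 20% in size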)
In short: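 Cells: HepG2, 2,000/well, attached overnight. Compound 1 hr, 37 C/5% CO2. +m-MPI dye, +CellTiter-Glo 30 min RT. Readout: luminescence (ATP).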

[5] = qHTS assay to test for compound auto fluorescence at 590 nm (red) in HepG2 cells (AID 720674)
In short: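 We screened compounds on adherent HepG2 cells, incubating them for an hour at 37 C in 5% CO2 before reading emission at 590 nm under 540 nm excitation; values reflect equivalence to Rose Bengal sodium fluorescence.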

[6] = qHTS assay to test for compound auto fluorescence at 535 nm (green) in HepG2 cells (AID 720675)
[7] = qHTS assay to test for compound auto fluorescence at 460 nm (blue) in HEK293 cells (AID 720678)
In short: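 HEK293, 2,000 cells/well, 10% dialyzed FBS; attach 4-5 hr 37C; pin compound or DMSO; o/n 37C/5% CO2; fluorescence 405/460 nm; triamterene-equivalent units.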

[8] = qHTS assay to test for compound auto fluorescence at 590 nm (red) in HEK293 cells (AID 720679)
In short: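 Intensity at 540nm excitation and 590nm emission is reported as Rose Bengal sodium-equivalent autofluorescence. Measurements followed overnight exposure (37C, 5% CO2) of HEK293 cells, 2,000 per well, to 23 nL compound.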

[9] = qHTS assay for small molecules that induce genotoxicity in human embryonic kidney cells expressing luciferase-tagged ATAD5 (AID 651632); note: nearly all actives have a fitted effect of over 15% in size
In short: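 ATAD5-luc HEK293T, 2,000 cells/well; cpd or DMSO pin-transferred; 16 hr, 37C/5% CO2; Amplite 30 min RT; luminescence.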

[10] = qHTS assay for small molecule disruptors of the mitochondrial membrane potential (AID 720635); note: potency is the fitted concentration of half-maximal effect
In short: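 Mitochondrial membrane potential tracked with Mito-MPS dye, red aggregates (ex 540/em 590 nm) against green monomers (ex 490/em 535 nm). Compound treatment 1 hr at 37C, dye 30 min in HepG2.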

Row | Structure (SMILES) | Potency [1] | Potency [2] | Potency [3] | outcome [4] | outcome [5] | outcome [6] | outcome [7] | outcome [8] | Potency [9] | Potency [10] | fluorescence, relative to Rose Bengal [5] | fluorescence, % of fluorescein control [6] | fluorescence, % of triamterene [7] | fluorescence, % of fluorescent control [8]
1 | CCCCCCCC1CCCC1=O (configuration not stated) | inactive | inactive | inactive | inactive | inactive | inactive | inactive | inactive | – | – | – | – | – | –
2 | CCN(CC#N)c1cccc(C)c1 | inactive | inactive | – | inactive | inactive | – | inactive | inactive | inactive | – | – | – | – | –
3 | CC(C)C(=O)OC(=O)C(C)C | inactive | inactive | inactive | – | inactive | – | inactive | inactive | – | inactive | – | – | – | –
4 | NO | inactive | inactive | inactive | inactive | inactive | inactive | inactive | inactive | – | 55.5 µM (active) | – | – | – | –
5 | O=S(=O)(O)c1cccc2c(S(=O)(=O)O)cccc12 | inactive | inactive | inactive | inactive | inactive | inactive | inactive | inactive | – | – | – | – | – | –
6 | Nc1ccn([C@@H]2O[C@H](CO)[C@@H](O)C2(F)F)c(=O)n1 | 0.106 µM (active) | – | inactive | inactive | inactive | inactive | inactive | inactive | – | – | – | – | – | –
7 | CN1CCN(c2cc3c(nn2)Oc2ccccc2N3C)CC1 | inactive | inactive | inactive | inactive | inactive | inactive | inactive | inactive | – | inactive | – | – | – | –
8 | O=C1NC(=O)C2CC=CCC12 (configuration not stated) | inactive | inactive | inactive | – | inactive | inactive | inactive | inactive | – | – | – | – | – | –
9 | C[N+]1(C)CCCC(OC(=O)C(O)(c2ccccc2)c2ccccc2)C1 (configuration not stated) | inactive | inactive | inactive | – | – | – | – | – | – | inactive | 0.011% [at 18.6 µM] | -0.152% [at 18.6 µM] | 0.0818% [at 18.6 µM] | 0.215% [at 18.6 µM]
10 | C=COCC1CCC(COC=C)CC1 (configuration not stated) | inactive | inactive | inactive | – | inactive | inactive | inactive | inactive | – | inactive | – | – | – | –
11 | CCC(C)(CN(C)C)OC(=O)c1ccccc1 (configuration not stated) | inactive | inactive | inactive | inactive | – | – | – | – | – | inactive | -0.657% [at 18.6 µM] | -0.164% [at 18.6 µM] | 0.148% [at 18.6 µM] | 0.273% [at 18.6 µM]
12 | c1ccc(Cc2ccccc2)cc1 | inactive | inactive | inactive | inactive | inactive | inactive | inactive | inactive | – | – | – | – | – | –
13 | O=C(O)c1cc(C(=O)O)cc(C(=O)O)c1 | inactive | inactive | inactive | inactive | inactive | – | inactive | inactive | – | inactive | – | – | – | –
14 | CCCCCCCCCCCCSC | inactive | inactive | inactive | – | inactive | – | inactive | inactive | – | – | – | – | – | –
15 | CC(C)COC(=O)c1ccc(N)cc1 | inactive | inactive | inactive | inactive | inactive | inactive | inactive | inactive | – | – | – | – | – | –

From PubChem BioAssay (Tox21)
